Data reported in PubChem BioAssay (NCATS).
Several values for one entry are separate records, joined by “and”; a condition that tells them apart may be missing. Identical values can stand only once. Inconclusive results are not listed. Entries that show only a call come without a potency. Unmarked numbers belong to inactive results. Activity calls are given as the source filed them. Calls follow the shape of the dose curve; as a rule, active = well fitted inhibition curve with a large enough effect; inconclusive = small, poorly fitted or top-dose-only effect; inactive = flat fitted curve, though single readings scatter.

Tests used:
GB4 = assay: qHTS profiling for inhibitors of Plasmodium falciparum proliferation (AID 504749); conditions: P. falciparum in erythrocytes, SYBR Green DNA, 72 h; series mostly up to 28.7 µM
How it was run: (§1)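 Parasite proliferation within erythrocytes, 72 h exposure. Endpoint: SYBR Green I fluorescence after overnight lysis at room temperature. Controls: 0.29 uM artemisinin, DMSO.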

HB3 = assay: as above; conditions: P. falciparum in erythrocytes, SYBR Green DNA, 72 h; series mostly up to 28.7 µM
How it was run: as §1

ICS = assay: as above; conditions: P. falciparum in erythrocytes, SYBR Green DNA, 72 h; series mostly up to 28.7 µM
How it was run: as §1

JCK = assay: as above; conditions: P. falciparum in erythrocytes, SYBR Green DNA, 72 h; series mostly up to 28.7 µM
How it was run: as §1

N140 = assay: as above; conditions: P. falciparum in erythrocytes, SYBR Green DNA, 72 h; series mostly up to 28.7 µM
How it was run: as §1

P93_24 = assay: as above; conditions: P. falciparum in erythrocytes, SYBR Green DNA, 72 h; series mostly up to 28.7 µM
How it was run: as §1

P94_40 = assay: as above; conditions: P. falciparum in erythrocytes, SYBR Green DNA, 72 h; series mostly up to 28.7 µM
How it was run: as §1

PAD = assay: as above; conditions: P. falciparum in erythrocytes, SYBR Green DNA, 72 h; series mostly up to 28.7 µM
How it was run: as §1

PC15 = assay: as above; conditions: P. falciparum in erythrocytes, SYBR Green DNA, 72 h; series mostly up to 28.7 µM
How it was run: as §1

PC26 = assay: as above; conditions: P. falciparum in erythrocytes, SYBR Green DNA, 72 h; series mostly up to 28.7 µM
How it was run: as §1

PC49 = assay: as above; conditions: P. falciparum in erythrocytes, SYBR Green DNA, 72 h; series mostly up to 28.7 µM
How it was run: as §1

SC27B = assay: as above; conditions: P. falciparum in erythrocytes, SYBR Green DNA, 72 h; series mostly up to 28.7 µM
How it was run: as §1

TAB109 = assay: as above; conditions: P. falciparum in erythrocytes, SYBR Green DNA, 72 h; series mostly up to 28.7 µM
How it was run: as §1

TAB113 = assay: as above; conditions: P. falciparum in erythrocytes, SYBR Green DNA, 72 h; series mostly up to 28.7 µM
How it was run: as §1

TAB165 = assay: as above; conditions: P. falciparum in erythrocytes, SYBR Green DNA, 72 h; series mostly up to 28.7 µM
How it was run: as §1

W2 = assay: as above; conditions: P. falciparum in erythrocytes, SYBR Green DNA, 72 h; series mostly up to 28.7 µM
How it was run: as §1

CRL-7250 = normal cell line; assay: Cytotoxic Profiling of Annotated Libraries Using Quantitative High-Throughput Screening (AID 1296008); conditions: Five cell lines viability, CellTiter-Glo ATP luminescence, 48-72 h; max response: stronger effect = lower value
How it was run: (§2)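 Compounds were pin-transferred onto cells and incubated 48 or 72 hr at 37 degree Celsius, 95% humidity. CellTiter-Glo was added, plates sat 10 min at room temperature, then ATP-coupled luminescence was imaged as the viability read-out.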

HEK293 = assay: as above; conditions: Five cell lines viability, CellTiter-Glo ATP luminescence, 48-72 h; max response: stronger effect = lower value
How it was run: as §2

HaCat = assay: as above; conditions: Five cell lines viability, CellTiter-Glo ATP luminescence, 48-72 h; max response: stronger effect = lower value
How it was run: as §2

KB-3-1 = assay: as above; conditions: Five cell lines viability, CellTiter-Glo ATP luminescence, 48-72 h; max response: stronger effect = lower value
How it was run: as §2
Also: nearly all actives have a fitted effect of over 60% in size.
Potency is read from the fitted curve at half-maximal effect.

O=C(/C=C/c1ccccc1)NCCO
Potency (GB4): inactive
Potency (HB3): inactive
Potency (ICS): inactive
Potency (JCK): inactive
Potency (N140): inactive
Potency (P93_24): inactive
Potency (P94_40): inactive
Potency (PAD): inactive
Potency (PC15): inactive
Potency (PC26): inactive
Potency (PC49): inactive
Potency (SC27B): inactive
Potency (TAB109): inactive
Potency (TAB113): inactive
Potency (TAB165): inactive
Potency (W2): inactive
outcome (CRL-7250): inactive
max response (HEK293): -1.9%
max response (HaCat): -18%
max response (KB-3-1): 9.29%

c1ccc2sc(SSc3nc4ccccc4s3)nc2c1
Potency (GB4): inactive
Potency (HB3): inactive
Potency (ICS): inactive
Potency (JCK): inactive
Potency (N140): inactive
Potency (P93_24): inactive
Potency (P94_40): inactive
Potency (PAD): inactive
Potency (PC15): inactive
Potency (PC26): inactive
Potency (PC49): inactive
Potency (SC27B): inactive
Potency (TAB109): inactive
Potency (TAB113): inactive
Potency (TAB165): inactive
Potency (W2): inactive
max response (CRL-7250): 1.15%
max response (HEK293): 3.28%
max response (HaCat): -2.36%
max response (KB-3-1): 18.6%

COc1cc2c3cc1Oc1cc(ccc1O)C[C@@H]1c4c(cc(OC)c(O)c4Oc4ccc(cc4)C[C@@H]3N(C)CC2)CC[N+]1(C)C
Potency (GB4): inactive
Potency (HB3): inactive
Potency (ICS): inactive
Potency (JCK): inactive
Potency (N140): inactive
Potency (P93_24): inactive
Potency (P94_40): inactive
Potency (PAD): inactive
Potency (PC15): inactive
Potency (PC26): inactive
Potency (PC49): inactive
Potency (SC27B): inactive
Potency (TAB109): inactive
Potency (TAB113): inactive
Potency (TAB165): inactive
Potency (W2): inactive
max response (CRL-7250): 1.72%
outcome (HEK293): inactive
max response (HaCat): 1.8%
max response (KB-3-1): -2.77%

O=C(CS)Nc1ccccc1
max response (CRL-7250): -21.9%
max response (HEK293): -28.6%
outcome (HaCat): inactive
max response (KB-3-1): -19%

CN1[C@@H]2CC[C@H]1CC(OC(c1ccccc1)c1ccccc1)C2 (stereo not given in full)
Potency (GB4): 8.49 µM (active)
Potency (HB3): inactive
Potency (ICS): 10 µM (active) and 11.2 µM (active)
Potency (JCK): 11.2 µM (active)
Potency (P94_40): 10 µM (active)
Potency (PAD): 11.2 µM (active)
Potency (PC15): 10 µM (active)
Potency (PC49): 3.55 µM (active) and 1.41 µM (active)
Potency (SC27B): inactive
Potency (TAB165): 11.2 µM (active)
Potency (W2): 1.9 µM (active)
max response (CRL-7250): 0.151%
max response (HEK293): -16.7%
outcome (HaCat): inactive
max response (KB-3-1): -4.67% and 6.16% and -6.04%
outcome (KB-3-1): inactive

CC1(C)S[C@@H]2[C@H](NC(=O)[C@H](NC(=O)N3CCN(S(C)(=O)=O)C3=O)c3ccccc3)C(=O)N2[C@H]1C(=O)O
Potency (GB4): inactive
Potency (HB3): inactive
Potency (ICS): inactive
Potency (JCK): inactive
Potency (N140): inactive
Potency (P93_24): inactive
Potency (P94_40): inactive
Potency (PAD): inactive
Potency (PC15): inactive
Potency (PC26): inactive
Potency (PC49): inactive
Potency (SC27B): inactive
Potency (TAB109): inactive
Potency (TAB113): inactive
Potency (TAB165): inactive
Potency (W2): inactive
max response (CRL-7250): 4.22%
max response (HEK293): -0.837%
outcome (HaCat): inactive
max response (KB-3-1): 1.37%
outcome (KB-3-1): inactive

CN1CC(=O)N/C1=N/C(=O)Nc1cccc(Cl)c1
max response (CRL-7250): 2.65%
outcome (HEK293): inactive
outcome (HaCat): inactive
max response (KB-3-1): 1.15% and -4.39%

Nc1ccc(C(=O)O)c(O)c1
Potency (GB4): inactive
Potency (HB3): inactive
Potency (ICS): inactive
Potency (JCK): inactive
Potency (N140): inactive
Potency (P93_24): inactive
Potency (P94_40): inactive
Potency (PAD): inactive
Potency (PC15): inactive
Potency (PC26): inactive
Potency (PC49): inactive
Potency (SC27B): inactive
Potency (TAB109): inactive
Potency (TAB113): inactive
Potency (TAB165): inactive
Potency (W2): inactive
max response (CRL-7250): -0.825%
max response (HEK293): 3.06%
outcome (HaCat): inactive
max response (KB-3-1): -11.5%

O=C(OCc1ccccc1)c1ccccc1
Potency (GB4): inactive
Potency (HB3): inactive
Potency (ICS): inactive
Potency (JCK): inactive
Potency (N140): inactive
Potency (P93_24): inactive
Potency (P94_40): inactive
Potency (PAD): inactive
Potency (PC15): inactive
Potency (PC26): inactive
Potency (PC49): inactive
Potency (SC27B): inactive
Potency (TAB109): inactive
Potency (TAB113): inactive
Potency (TAB165): inactive
Potency (W2): inactive
max response (HEK293): -2.07%
max response (HaCat): 4.92%
max response (KB-3-1): 3.34%

O=C(O)Cc1cccc(-c2cc(CCCCCCc3ccc(O[C@H]4O[C@H](CO)[C@@H](O)[C@H](O)[C@@H]4O)c(-c4cccc(CC(=O)O)c4)c3)ccc2O[C@H]2O[C@H](CO)[C@@H](O)[C@H](O)[C@@H]2O)c1
max response (HEK293): 1.99%
max response (HaCat): -11.5%
outcome (KB-3-1): inactive

c1ccc(CCNc2nc(-c3ccccc3)cs2)cc1
Potency (HEK293): 11.9 µM (active)
outcome (HaCat): inactive
max response (KB-3-1): -17.2%

COc1ccc(-c2cc(=S)ss2)cc1
Potency (GB4): inactive
Potency (HB3): inactive
Potency (ICS): 7.94 µM (active)
Potency (JCK): inactive
Potency (N140): inactive
Potency (PC15): inactive
Potency (PC26): inactive
Potency (PC49): inactive
Potency (TAB109): inactive
Potency (W2): inactive
max response (CRL-7250): -2.86%
outcome (HaCat): inactive
max response (KB-3-1): 24%

CCCSc1ccc2nc(NC(=O)OC)[nH]c2c1
Potency (GB4): inactive
Potency (HB3): inactive
Potency (ICS): inactive
Potency (JCK): inactive
Potency (N140): inactive
Potency (P93_24): inactive
Potency (PAD): inactive
Potency (PC15): inactive
Potency (PC26): inactive
Potency (PC49): inactive
Potency (SC27B): inactive
Potency (TAB109): inactive
Potency (TAB113): inactive
Potency (TAB165): inactive
Potency (CRL-7250): 5.96 µM (active)
Potency (HEK293): 0.75 µM (active)
max response (HaCat): -6.26%
